The nature of assay [1]: Cell Viability - BJ (AID 421; calls by dose curve;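 further: potency means the concentration at half of the fitted maximal effect; cells exposed to compound for 40 hours at 37 °C before readout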). As to conditions: BJ fibroblast viability, qHTS. Put shortly:
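Cytotoxicity as drop in intracellular ATP (CellTiter-Glo, 20 min RT) after 40 hr compound exposure of BJ fibroblasts at 37 °C. Titrations scaled between DMSO and 100 uM tamoxifen, Hill-fitted for AC50.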
In general terms: In qHTS, concentration-response curves come from the screen itself.

Assay [2] is described as follows: Cell Viability - HepG2 (AID 433; calls by dose curve;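 further: potency means the concentration at half of the fitted maximal effect; potency for ATP loss meaning cytotoxicity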). As to conditions: qHTS. Put shortly:
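In this qHTS format, a 40 h, 37 °C compound incubation of HepG2 cells in complete medium precedes a 20 min CellTiter-Glo step at room temperature. Tamoxifen and doxorubicin serve as positive controls; Hill-equation fits yield AC50.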

Assay [3] is described as follows: Cell Viability - Renal Proximal Tubule (AID 545). Further: nearly all actives have a fitted effect of over 40% in size. Further: potency means the concentration at half of the fitted maximal effect. As to conditions: renal proximal tubule cells viability, primary cells of rat origin; activity change, negative = cytotoxicity: at 91.7 µM (top of the series). Put shortly: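 In this qHTS format, normal rat kidney-derived proximal tubule cells in complete culture medium receive compound titrations, then sit 40 hours at 37 °C before luciferase-based ATP quantitation; potency is reported as AC50 from concentration-response curves.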

Assay [4] in a line: Cellular Toxicity (caspase-3) Jurkat (AID 655).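 Further: cells exposed to compound for 16 h at 37 °C before reading.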 As to conditions: Jurkat caspase-3 activation, luminescence; caspase-3 activation: at 92.2 µM (top of the series), DMSO = 0%, tamoxifen = 100%. Put shortly:
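qHTS in human Jurkat T-cell leukemia line: 16 hr compound treatment at 37 °C, caspase-3/7 activity measured by Caspase-Glo luminescence. AC50 derived from Hill equation.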

Assay [5] is described as follows: MultiTox-Fluor Cytotoxicity Assay - LYMP1-001 - Dead Cells (AID 946). As to conditions: LYMP1-001 lymphoblastoid cells, dead-cell protease fluorescence; series mostly up to 92.2 µM. A digest of the protocol:
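Cytotoxicity as increased dead-cell protease fluorescence (bis-AAF-R110, 485/520 nm), read 60 min after MultiTox-Fluor reagent. Human lymphoblastoid line exposed 16 h; Hill-fitted AC50, with DMSO as 0% and 15 uM tetraoctylammonium bromide as 100%.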

A short description of assay [6]: Cell Viability - LYMP1-002 - Assay at 16 hr (AID 948).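 Further: 0% = DMSO alone and full effect = 92 µM tetraoctylammonium bromide.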 As to conditions: LYMP1-002 lymphoblastoid cell viability; series mostly up to 92.2 µM. Put shortly: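 In this qHTS, lymphoblastoid LYMP1-002 cells (human) receive compounds for 16 hr at 37 C. Viability is taken from CellTiter-Glo ATP luminescence, and AC50 derives from standard Hill fits.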
Assay [7] is described as follows: MultiTox-Fluor Cytotoxicity Assay - LYMP1-002 - Live Cells (AID 955).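 Further: cells exposed to compound for 16 hours; on the % scale 0 is the no-effect control and ±100 the full control effect.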 As to conditions: LYMP1-002 lymphoblastoid live-cell protease fluorescence viability; series mostly up to 46.1 µM. Put shortly: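 Cytotoxicity in the human lymphoblastoid line LYMP1-002 is measured as loss of live-cell protease activity after 16 h treatment in complete culture medium. AC50 is derived from Hill-equation fits of qHTS concentration-response data.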

The nature of assay [8]: MultiTox-Fluor Cytotoxicity Assay - LYMP1-003 - Dead Cells (AID 961). Further: nearly all actives have a fitted effect of over 70% in size. Further: potency means the concentration at half of the fitted maximal effect. As to conditions: LYMP1-003 lymphoblastoid cells, dead-cell protease fluorescence; series mostly up to 92.2 µM. A digest of the protocol: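 Dead-cell protease release, detected as bis-AAF-R110 fluorescence at 485/520 nm, was measured in LYMP1-003 cells after 16 h compound treatment at 37 C. AC50 values came from Hill-modeled qHTS curves normalized to DMSO (0%) and 15 uM tetraoctylammonium bromide (100%).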

Assay [9] in a line: Cell Viability - LYMP2-004 (AID 966). Further: nearly all actives have a fitted effect of over 65% in size. Further: potency means the concentration at half of the fitted maximal effect.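 On activity change, negative = cytotoxicity: plate controls were DMSO only for no effect and tetraoctylammonium bromide control for full effect.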 As to conditions: LYMP2-004 lymphoblastoid cell viability, qHTS; series mostly up to 92.2 µM. Put shortly:
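Acute toxicity is scored as a concentration-dependent drop in intracellular ATP, quantified by luciferase luminescence, in human lymphoblastoid cells exposed to compound for 24 hr. AC50 derives from Hill-equation modelling.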

A short description of assay [10]: Cell Viability - LYMP2-011 (AID 969). Further: nearly all actives have a fitted effect of over 60% in size. Further: potency means the concentration at half of the fitted maximal effect. As to conditions: LYMP2-011 lymphoblastoid cells viability; series mostly up to 92.2 µM. Put shortly: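 Acute toxicity is scored as a concentration-dependent drop in intracellular ATP of a human lymphoblastoid line after 24 hr treatment. Values are AC50s modeled with the Hill equation.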
The nature of assay [11]: Cell Viability - LYMP2-017 (AID 972).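 Further: cells exposed to compound for 24 hours at 37 °C; nearly all actives have a fitted effect of over 55% in size.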 Further: potency means the concentration at half of the fitted maximal effect. On activity change, negative = cytotoxicity: on the % scale 0 is the no-effect control and ±100 the full control effect. As to conditions: LYMP2-017 lymphoblastoid cell viability; series mostly up to 92.2 µM. Put shortly: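 Steps: plate 2500 lymphoblastoid cells per well; incubate 5 hr at 37 C; add compound across a concentration series and incubate 24 hr at 37 C; add CellTiter-Glo and read luminescence after 30 min at room temperature; fit Hill curves for AC50.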

Assay [12] is described as follows: Cell Viability - LYMP2-007 (AID 979).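 Further: cells exposed to compound for 24 h before reading; nearly all actives have a fitted effect of over 60% in size.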 Further: potency means the concentration at half of the fitted maximal effect.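 On activity change, negative = cytotoxicity: 0% = DMSO only and the negative end = 92 µM tetraoctylammonium bromide.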 As to conditions: LYMP2-007 lymphoblastoid cell viability; series mostly up to 92.2 µM. A digest of the protocol:
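Acute toxicity is scored as a concentration-dependent fall in intracellular ATP in human lymphoblastoid cells treated 24 hr at 37 C, measured by luciferase luminescence; Hill-equation modelling yields AC50.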

The nature of assay [13]: Cell Viability - LYMP2-014 (AID 983).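 Further: cells exposed to compound for 24 h at 37 °C; nearly all actives have a fitted effect of over 50% in size.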 Further: potency means the concentration at half of the fitted maximal effect.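 On activity change, negative = cytotoxicity: plate controls were DMSO only for no effect and 92 µM tetraoctylammonium bromide for full effect.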 As to conditions: LYMP2-014 lymphoblastoid cells, viability qHTS; series mostly up to 92.2 µM. A digest of the protocol:
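Decrease in intracellular ATP after 24 hr treatment at 37 C, measured by luciferase luminescence, indicated cytotoxicity. Concentration-response data were fitted with the standard Hill equation to give AC50.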

Assay [14] is described as follows: Cell Viability - LYMP2-016 (AID 984).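 Further: cells exposed to compound for 24 hours at 37 °C; nearly all actives have a fitted effect of over 55% in size.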 Further: potency means the concentration at half of the fitted maximal effect. On activity change, negative = cytotoxicity: on the % scale 0 is the no-effect control and ±100 the full control effect. As to conditions: LYMP2-016 lymphoblastoid cell viability, qHTS; series mostly up to 92.2 µM. A digest of the protocol:
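Concentration-dependent ATP depletion measured in LYMP2-016 lymphoblastoid cells, 24 h, 37 C; luciferase-based luminescent detection; Hill-equation AC50.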

The nature of assay [15]: Cell Viability - LYMP2-018 (AID 985).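 Further: compound exposure lasted 24 hr at 37 °C; nearly all actives have a fitted effect of over 50% in size.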 Further: potency means the concentration at half of the fitted maximal effect.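 On activity change, negative = cytotoxicity: plate controls were DMSO only for no effect and tetraoctylammonium bromide at 92 µM for full effect.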 As to conditions: LYMP2-018 lymphoblastoid cells, viability (qHTS); series mostly up to 92.2 µM. Put shortly: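 Acute cytotoxicity is scored as a concentration-dependent drop in intracellular ATP after 24 hr exposure of the lymphoblastoid line in complete culture medium, measured by luciferase luminescence. Potency is expressed as AC50 from Hill modelling.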

Assay [16] can be described thus: Cell Viability - LYMP2-020 (AID 986).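 Further: cells exposed to compound for 24 h at 37 °C; plate controls were DMSO only for no effect and tetraoctylammonium bromide at 92 µM for full effect; nearly all actives have a fitted effect of over 55% in size.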 As to conditions: series mostly up to 92.2 µM. Put shortly: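 Acute cytotoxicity in a human lymphoblastoid line is scored as a concentration-dependent fall in cellular ATP after 24 hr at 37 C in complete medium. The positive control is tetraoctylammonium bromide, and potency is given as Hill-fit AC50.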
A short description of assay [17]: Cell Viability - LYMP2-022 (AID 987). Further: nearly all actives have a fitted effect of over 55% in size. Further: potency means the concentration at half of the fitted maximal effect. As to conditions: LYMP2-022 lymphoblastoid cell viability; series mostly up to 92.2 µM. A digest of the protocol:
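Acute toxicity in a human lymphoblastoid line is scored as decreased intracellular ATP after 24 hr compound treatment at 37 C. ATP is measured by CellTiter-Glo luminescence; curves are fitted with the Hill equation to give AC50.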

The nature of assay [18]: Cell Viability - LYMP1-002 - Assay at 24 hr (AID 993). Further: potency means the concentration at half of the fitted maximal effect. On activity change, negative = cytotoxicity: on the % scale 0 is the no-effect control and ±100 the full control effect. As to conditions: LYMP1-002 lymphoblastoid cells viability; series mostly up to 92.2 µM. Put shortly: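 qHTS, LYMP1-002 lymphoblastoid, 24 h cpd, 37 C, CellTiter-Glo ATP luminescence; AC50 via Hill eq.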
A short description of assay [19]: qHTS assay for environmental chemicals that activate the Aryl hydrocarbon Receptor (AhR) signaling pathway (AID 651777). Further: % of control where 0% means no effect; nearly all actives have a fitted effect of over 15% in size. As to conditions: 1A2-DRE human hepatoma cells, luciferase, 24 h; activation: stronger effect = higher value. Put shortly: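 Quantitative HTS in stably transfected human liver-derived cells whose luciferase gene sits downstream of the CYP1A2 promoter and dioxin response element. After 24 hr exposure at 37 C, One-Glo luminescence was measured.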

The target in assay [20] is Nuclear receptor subfamily 1 group I member 2 (Rattus norvegicus) (UniProt Q9R1A7). Nature of the assay: qHTS assay for small molecule activators of the rat pregnane X receptor (rPXR) signaling pathway (AID 651751; call rule not given here; further: 0% is about no effect). As to conditions: rPXR reporter cells, luciferase (One-Glo), 24 h.

Values without a mark were called inactive. Results filed as inconclusive are left out. Calls of active or inactive are those of the source. Unless noted, the call rests on the fitted dose curve; in most records, active means well fitted curve in the direction sought with a large enough effect; inconclusive means small, poorly fitted or top-dose-only effect, or another doubt; inactive means no such curve, though single readings can be large; an effect the other way counts as inactive or inconclusive.

Sequence of Nuclear receptor subfamily 1 group I member 2 (Rattus norvegicus) (Q9R1A7 whole entry, looked up): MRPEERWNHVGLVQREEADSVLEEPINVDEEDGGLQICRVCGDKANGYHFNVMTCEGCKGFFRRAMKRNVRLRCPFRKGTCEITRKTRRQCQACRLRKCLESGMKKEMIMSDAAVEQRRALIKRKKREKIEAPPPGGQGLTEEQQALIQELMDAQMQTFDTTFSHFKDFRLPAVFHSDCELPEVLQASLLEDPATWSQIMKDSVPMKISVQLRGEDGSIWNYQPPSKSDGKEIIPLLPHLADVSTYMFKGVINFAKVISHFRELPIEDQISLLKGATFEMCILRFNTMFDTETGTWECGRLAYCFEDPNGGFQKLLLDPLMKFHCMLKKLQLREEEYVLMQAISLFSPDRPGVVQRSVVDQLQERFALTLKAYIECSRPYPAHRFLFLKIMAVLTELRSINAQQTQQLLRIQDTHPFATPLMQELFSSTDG

On to `C=CC(C)(O)CCCC(C)CCCC(C)CCCC(C)C` (stereo unspecified), for which the Potency in [1] and in [2] was above 92 µM throughout. Besides, the Potency result in assay [3], in [4], in assay [5], in assay [6], in [8] and in [9] was “inactive” in each case. Moreover, the Potency result in assay [10], in assay [11], in assay [12], in assay [13], in assay [14] and in assay [15] was “inactive” throughout. Also, the Potency entry in assay [16], in [17] and in assay [18] was “inactive” in each case. In [7], the result was inactive. Also, in assay [19], the activation was -0.417%. The max response in assay [20] was 4.48%.
Take `CC1=C(/C=C/C(C)=C/C=C/C(C)=C/C=O)C(C)(C)CCC1`: the Potency in [1] was 35.2 µM (active); in assay [3], 15.8 µM (active); in [8], 50.1 µM (active); in [9], 39.8 µM (active); in assay [10] it was 63.1 µM (active); in [11] it was 39.8 µM (active). Besides, the Potency in assay [12] is 39.8 µM (active); in assay [13], 50.1 µM (active); in assay [14], 50.1 µM (active); in assay [15], 39.8 µM (active); in assay [17], 39.8 µM (active); in assay [18], 50.1 µM (active). Besides, the activation in assay [19] was 4.9%.
`C[C@@H]1CC2(OC(O)[C@]3(C)O[C@H]23)O[C@H]2C[C@@]3(C)[C@@H]4CC[C@H]5C(C)(C)C(O[C@@H]6OC[C@@H](O)[C@H](O)[C@H]6O)CC[C@@]56C[C@@]46CC[C@]3(C)[C@@H]12` (stereo partly specified): the Potency in assay [1] was above 92 µM; in assay [3], 31.6 µM (active). The Potency entry in [5], in [8], in assay [10], in assay [11] and in assay [12] was “inactive” in each case. In assay [7], the compound was classed as inactive. Further, the activation in assay [19] is 0.629%. The max response in assay [20] is -9.9%.
On to `Cc1c2ccccc2c(C)c2c1ccc1ccccc12`, for which the Potency in [1] is 13.8 µM (active); in assay [8], 39.8 µM (active). The Potency result in [4], in [6], in [9], in assay [10], in assay [12] and in [13] was “inactive” in each case. Moreover, the Potency result in [14], in assay [15], in assay [16], in [17] and in [18] was “inactive” each time. The compound was called inactive in [7].
Consider `CC(=O)Nc1cccc(C)c1`, for which the Potency in assay [1] and in [2] was above 92 µM in each case. For the same compound, the Potency result in assay [3], in assay [4], in [5], in assay [6], in assay [8] and in [10] was “inactive” throughout. For the same compound, the Potency entry in [11], in assay [12], in [13], in assay [14], in assay [15] and in assay [16] was “inactive” in each case. Moreover, the Potency entry in assay [17] and in assay [18] was “inactive” throughout. The result in [7] was inactive. Moreover, the activation in [19] was 0.306%. For the same compound, in [20], the max response is -0.307%.

Source of the values: PubChem BioAssay (NCATS).
